Results filed as inconclusive are left out. Values without a mark were called inactive. Active and inactive are the calls of the source. Calls come from the whole dose curve; as a rule, active = well fitted curve in the direction sought with a large enough effect; inconclusive = small, poorly fitted or top-dose-only effect, or another doubt; inactive = no such curve, though single readings can be large; an effect the other way counts as inactive or inconclusive.
Legend:
[1] = BET inhibitor-based combinations targeting novel dependencies in MECOM-rearranged (r) AML: SET-2 cell line (AID 2202231); settings: SET-2 AML cells viability, CellTiter-Glo luminescence, 48 h; viability: active compounds read low, concentration not given here; note: nearly all actives have a fitted effect of over 35% in size;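 for viability: plate controls were DMSO treated cells for no effect and wells without cells for full effect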
How it was run: (§1)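 Viability of cells (500 per well) is scored by luminescent CellTiter-Glo at 48 hr post-dosing. Eleven-point titrations are normalized to DMSO and empty controls and reduced to AUC values.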

[2] = BET inhibitor-based combinations targeting novel dependencies in MECOM-rearranged (r) AML: OCI-AML3 cell line (AID 2202232); settings: Potency: OCI-AML3 viability; note: nearly all actives have a fitted effect of over 35% in size;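 for viability (% of control): series mostly up to about 46 µM; plate controls were DMSO vehicle wells for no effect and wells without cells for full effect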
How it was run: as §1

[3] = BET inhibitor-based combinations targeting novel dependencies in MECOM-rearranged (r) AML: UCSD-AML1 cell line (AID 2202235); note: nearly all actives have a fitted effect of over 40% in size;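 for viability (% of control): series mostly up to about 46 µM; plate controls were DMSO vehicle wells for no effect and blank wells for full effect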
How it was run: (§2)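 Using pin-tool transfer, drugs were added in 11 doses to cells (500/well), incubated 48 hr, and assessed with CellTiter-Glo. Z-AUC is a mean-centring transformation applied separately to each screened line.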

[4] = BET inhibitor-based combinations targeting novel dependencies in MECOM-rearranged (r) AML: AML-191 cell line (AID 2202236; note: nearly all actives have a fitted effect of over 35% in size;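 for viability (% of control): plate controls were vehicle wells for no effect and wells without cells for full effect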)
How it was run: as §1

[5] = BET inhibitor-based combinations targeting novel dependencies in MECOM-rearranged (r) AML: AML-194 cell line (AID 2202237; note: nearly all actives have a fitted effect of over 40% in size;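 for viability (% of control): plate controls were vehicle wells for no effect and wells without cells for full effect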)
How it was run: as §1

[6] = BET inhibitor-based combinations targeting novel dependencies in MECOM-rearranged (r) AML: MV-4-11 cell line (AID 2202233); note: nearly all actives have a fitted effect of over 45% in size
How it was run: as §2

[7] = BET inhibitor-based combinations targeting novel dependencies in MECOM-rearranged (r) AML: HNT-34 cell line (AID 2202234); note: nearly all actives have a fitted effect of over 35% in size;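 for viability (% of control): plate controls were vehicle wells for no effect and cell-free wells for full effect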
How it was run: as §2
Potency is the fitted concentration of half-maximal effect.

Question: Which results are given for `CN1CCN(C(=O)[C@H]2[C@@H](C(=O)O)[C@H]3CC[C@@H]2O3)CC1`?
Answer: viability [1]: 113%; viability (% of control) [2]: 112% [at 8.46 µM]; viability (% of control) [3]: 104% [at 8.46 µM]; viability (% of control) [4]: 93.9% [at 8.46 µM]; viability (% of control) [5]: 96.1% [at 8.46 µM]

Question: What does the source list for `CC1(C)OC2=C(C(=O)c3ccccc3C2=O)[C@H](NCc2ccccc2)[C@@H]1O`?
Answer: Potency [1]: 6.61 µM (active); Potency [6]: 8.33 µM (active); Potency [7]: 7.42 µM (active); Potency [3]: 9.34 µM (active); Potency [4]: 7.42 µM (active); Potency [5]: 7.42 µM (active)

Question: With `CC[C@H](Nc1ncnc2nc[nH]c12)c1oc2ccccc2c(=O)c1-c1cccc(F)c1` as the molecule, how does the viability [1] read?
Answer: The viability was 93.4%.

Question: What about the Potency [6] of the same molecule?
Answer: The Potency was 6.61 µM (active).

Question: With `Nc1nccc2c1ncn2[C@@H]1C=C(CO)[C@@H](O)[C@H]1O` as the molecule, how does the Potency [1] read?
Answer: The Potency was 0.525 µM (active).

Question: What about the Potency [6] of the same molecule?
Answer: Its Potency is 0.166 µM (active).

Question: And the Potency [7]?
Answer: The Potency was 0.833 µM (active).

Question: With `CC1(N)CCN(c2cnc(-c3cccc(Cl)c3Cl)c(N)n2)CC1` as the molecule, how does the viability [1] read?
Answer: Its viability is 110%.

Question: What about the Potency [6] of the same molecule?
Answer: Its Potency is 2.88 µM (active).

Question: What about the Potency [7] of the same molecule?
Answer: The Potency was “inactive”.

Question: What about the Potency [3] of the same molecule?
Answer: The Potency was “inactive”.

Question: What about the Potency [4] of the same molecule?
Answer: The Potency was “inactive”.

Question: Which results are given for `C=C1/C(=C\C=C2/CCC[C@]3(C)[C@@H]([C@H](C)CCCC(C)(C)O)CC[C@@H]23)C[C@@H](O)C[C@@H]1O`?
Answer: viability [1]: 99.5%; Potency [2]: 20.9 µM (active); Potency [5]: 23.5 µM (active)

Question: With `CS(=O)(=O)c1ccc(-c2cnc(NCc3ccco3)n3cnnc23)cc1` as the molecule, how does the viability [1] read?
Answer: Its viability is 108%.

Question: What about the Potency [6] of the same molecule?
Answer: Its Potency is “inactive”.

Question: What about the Potency [7] of the same molecule?
Answer: Its Potency is “inactive”.

Question: And the Potency [3]?
Answer: The Potency was “inactive”.

Question: And the Potency [4]?
Answer: The Potency was “inactive”.

Question: Which results are given for `CC(=O)c1cc2c(o1)C(=O)c1ccccc1C2=O`?
Answer: Potency [1]: 2.63 µM (active); Potency [2]: 2.63 µM (active); Potency [3]: 2.95 µM (active); Potency [4]: 2.35 µM (active); Potency [5]: 2.35 µM (active)

Question: With `Cc1cc(C)cc(Oc2ccc(CNC(=O)[C@H](C)N)cc2C)c1` as the molecule, how does the viability [1] read?
Answer: The viability was 109%.

Question: What about the Potency [6] of the same molecule?
Answer: Its Potency is 18.6 µM (active).

Question: Which results are given for `CCCCCCCCCCCC1=C(O)C(=O)C=C(O)C1=O`?
Answer: viability [1]: 115%; Potency [6]: 13.2 µM (active)

Question: Which Potency [1] does the source give for `c1ccc2c(-c3cnn4cc(-c5ccc(OCCN6CCOCC6)cc5)cnc34)ccnc2c1` here?
Answer: Its Potency is 12.9 µM (active).

Question: What about the Potency [6] of the same molecule?
Answer: Its Potency is 4.56 µM (active).

Question: And the Potency [7]?
Answer: Its Potency is 8.11 µM (active).

Question: Which Potency [1] does the source give for `COc1cccc2c1C(=O)c1c(O)c3c(c(O)c1C2=O)C[C@@](O)(C(C)=O)C[C@@H]3O[C@H]1C[C@H](N)[C@H](O)[C@H](C)O1` here?
Answer: Its Potency is 0.59 µM (active).

Question: And the Potency [2]?
Answer: Its Potency is 0.0934 µM (active).

Question: What about the Potency [4] of the same molecule?
Answer: Its Potency is 0.186 µM (active).

Question: For `C[C@@H](C(=O)Nc1ccc(Cl)cc1)C1CCC(c2ccnc3ccc(F)cc23)CC1` (some centres undefined), which Potency [1] is on record?
Answer: Its Potency is 16.6 µM (active).

Question: What about the Potency [2] of the same molecule?
Answer: Its Potency is “inactive”.

Question: And the Potency [3]?
Answer: Its Potency is “inactive”.

Question: What about the Potency [5] of the same molecule?
Answer: The Potency was “inactive”.

Question: With `CN[C@@H](C)C(=O)N[C@@H]1C(=O)N(Cc2c(C)ccc3ccccc23)c2ccc(C#N)cc2N(C(C)=O)[C@H]1C` as the molecule, how does the viability [1] read?
Answer: Its viability is 102%.

Question: What about the Potency [2] of the same molecule?
Answer: Its Potency is “inactive”.

Question: What about the Potency [3] of the same molecule?
Answer: The Potency was “inactive”.

Question: And the Potency [5]?
Answer: Its Potency is “inactive”.

Question: Which results are given for `c1ccc2c(Cc3c[nH]c4ccccc34)c[nH]c2c1`?
Answer: viability [1]: 103%; Potency [2]: inactive; Potency [3]: inactive; Potency [4]: inactive; Potency [5]: inactive

Question: With `Cc1cc(C)c(S(=O)(=O)N(CCc2cccc(Br)c2)Cc2ccc(-c3cccc(S(C)(=O)=O)c3)cc2)c(C)c1` as the molecule, how does the viability [1] read?
Answer: Its viability is 117%.

Question: What about the Potency [2] of the same molecule?
Answer: The Potency was “inactive”.

Question: And the Potency [3]?
Answer: Its Potency is “inactive”.

Question: What about the Potency [4] of the same molecule?
Answer: The Potency was “inactive”.

Question: And the Potency [5]?
Answer: The Potency was “inactive”.

Question: With `CN(C)Cc1cccc(N=C(c2ccccc2)c2c(O)[nH]c3cc(C(=O)N(C)C)ccc23)c1` as the molecule, how does the Potency [1] read?
Answer: The Potency was 20.9 µM (active).

Question: And the Potency [6]?
Answer: The Potency was 6.61 µM (active).

Question: What about the Potency [7] of the same molecule?
Answer: Its Potency is 14.8 µM (active).

Question: For `CC1(C)SCCN(S(=O)(=O)c2ccc(OCC#CCO)cc2)[C@H]1C(=O)NO`, which viability [1] is on record?
Answer: Its viability is 96.5%.

Question: What about the Potency [2] of the same molecule?
Answer: The Potency was “inactive”.

Question: What about the Potency [4] of the same molecule?
Answer: Its Potency is “inactive”.

Question: What does the source list for `COC1CC(C(=O)c2ccc3c(N)ncc(-c4ccc(-c5cnn(C)c5)cc4)c3n2)C1` (centres undefined)?
Answer: viability [1]: 92.9%; Potency [6]: 2.95 µM (active)

Question: Which Potency [1] does the source give for `Nc1nc(N)c2nc(-c3cccc(Cl)c3)c(N)nc2n1` here?
Answer: Its Potency is 0.372 µM (active).

Question: What about the Potency [2] of the same molecule?
Answer: Its Potency is 2.95 µM (active).

Question: And the Potency [4]?
Answer: The Potency was 5.25 µM (active).

Question: Which Potency [1] does the source give for `O=C(N[C@@H](c1ccccc1)[C@@H]1CCCCN1)c1cccc(C(F)(F)F)c1Cl` here?
Answer: Its Potency is 1.18 µM (active).

Question: And the Potency [7]?
Answer: Its Potency is 18.6 µM (active).

Question: Which viability [1] does the source give for `COc1cc(OC)c(NC(=O)Nc2cc(C)on2)cc1Cl` here?
Answer: The viability was 115%.

Question: What about the Potency [7] of the same molecule?
Answer: The Potency was “inactive”.

Question: What about the Potency [3] of the same molecule?
Answer: Its Potency is “inactive”.

Question: And the Potency [4]?
Answer: Its Potency is “inactive”.

Question: And the Potency [5]?
Answer: Its Potency is “inactive”.

Question: Which results are given for `C=CCc1cccc(/C=N/NC(=O)CN2CCN(Cc3ccccc3)CC2)c1O`?
Answer: Potency [1]: 20.9 µM (active); Potency [6]: 16.6 µM (active); Potency [3]: 23.5 µM (active); Potency [4]: 8.33 µM (active); Potency [5]: 14.8 µM (active)

Question: For `Clc1cccc(C(c2ccc3nc[nH]c3c2)n2ccnc2)c1` (centres undefined), which viability [1] is on record?
Answer: The viability was 113%.

Question: And the Potency [7]?
Answer: Its Potency is “inactive”.

Question: And the Potency [3]?
Answer: Its Potency is “inactive”.

Question: And the Potency [4]?
Answer: Its Potency is “inactive”.

Question: And the Potency [5]?
Answer: The Potency was “inactive”.

Question: With `CC(=O)O/N=C1/C(c2c(O)[nH]c3cc(Br)ccc23)=Nc2ccccc21` as the molecule, how does the Potency [1] read?
Answer: The Potency was 14.8 µM (active).

Question: What about the Potency [7] of the same molecule?
Answer: Its Potency is 2.95 µM (active).

Question: What about the Potency [3] of the same molecule?
Answer: Its Potency is “inactive”.

Question: And the Potency [4]?
Answer: Its Potency is 18.6 µM (active).

— PubChem BioAssay (NCATS)
